Experimental data published in PubChem BioAssay.

The molecules below were run against Dihydroorotate dehydrogenase (quinone), mitochondrial (Plasmodium falciparum (isolate 3D7)) (UniProt Q08210) (assay: inhibition of P. falciparum DHODH – biochemical, C-terminal His tag, absorbance 600 nm, primary screen (AID 1175;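 further: recombinant parasite enzyme with a five histidine tag at its C terminus; test concentration not given here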)). Conditions: PfDHODH enzyme, DCIP absorbance 600 nm; higher = more signal, called active from +8 up or from −8 down.
Chain of Dihydroorotate dehydrogenase (quinone), mitochondrial (Plasmodium falciparum (isolate 3D7)) (Q08210 whole entry, looked up): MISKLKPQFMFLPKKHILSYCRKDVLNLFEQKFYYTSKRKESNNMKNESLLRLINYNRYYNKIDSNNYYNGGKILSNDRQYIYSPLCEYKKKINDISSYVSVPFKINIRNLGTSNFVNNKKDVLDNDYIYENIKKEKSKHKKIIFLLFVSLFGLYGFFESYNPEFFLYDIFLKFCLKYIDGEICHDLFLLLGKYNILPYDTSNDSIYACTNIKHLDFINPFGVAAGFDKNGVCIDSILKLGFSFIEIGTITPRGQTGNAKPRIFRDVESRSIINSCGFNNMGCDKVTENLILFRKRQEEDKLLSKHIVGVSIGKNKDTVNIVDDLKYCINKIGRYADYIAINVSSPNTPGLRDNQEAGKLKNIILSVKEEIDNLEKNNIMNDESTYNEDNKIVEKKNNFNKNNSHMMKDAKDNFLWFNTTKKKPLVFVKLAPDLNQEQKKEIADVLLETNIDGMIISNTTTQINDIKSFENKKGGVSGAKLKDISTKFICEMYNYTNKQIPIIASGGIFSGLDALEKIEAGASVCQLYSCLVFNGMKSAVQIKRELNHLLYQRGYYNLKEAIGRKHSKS

Composite z-score, inactive:
COC(=O)[C@H](Cc1ccc(O)cc1)N[C@@H](/C=C/C1CC1)[C@H](O)Cc1ccccc1 -0.23, COc1ccc(CCNC(=O)[C@@H]2c3ccccc3C(=O)N(Cc3ccccc3OC)[C@H]2c2ccc(CO)cc2)cc1 1.14, COc1ccc(C(=O)Nc2cccc(CN3C(=O)[C@]4(O[C@H](CC(=O)N5Cc6ccccc6C[C@H]5CO)[C@@H]([Si](C)(C)c5ccc(OC)cc5)[C@@H]4C)c4ccccc43)c2)cc1 -3.9, C=CCN1Cc2ccccc2[C@H]2OC(c3ccc(OCCCO)cc3)=N[C@@]2(CCS(=O)(=O)c2ccccc2)C1=O 0.2, C=CCOC(=O)[C@H]1[C@@H]2C(=O)O[C@@H](c3ccccc3)[C@@H](c3ccccc3)N2[C@@H](c2ccc(OCCOC(=O)[C@H]3C[C@H]4C(=O)N[C@@H](CC(C)C)C(=O)N4[C@H]3c3ccc(O)cc3)cc2)[C@]12C(=O)Nc1ccccc12 -0.976, CC1CC/C=C\[C@H]2OC34C=CCN(Cn5nnc6ccccc65)C(=O)[C@H]3N(CCCCCCO)C(=O)[C@@H]4C2C(=O)O1 (stereo not given in full) -0.374, [N-]=[N+]=Nc1ccccc1C[C@@]1(C(=O)NCc2ccccc2)N=C(c2ccc(OCCCO)cc2)O[C@@H]1c1ccccc1N=[N+]=[N-] 0.366, Cc1ccc(S[C@]2(C(=O)NCCCN(C)C)CC(=O)N(C3Cc4ccccc4C3)[C@@H]2c2ccc(CO)cc2I)cc1 0.505, CC(C)N1C(=O)c2ccccc2[C@](C)(C(=O)NCC(F)(F)F)[C@@H]1c1ccc(CO)cc1 -0.172, CN(C)CCCC[C@@H]1NC(=O)[C@H]2C[C@@H](C(=O)O)[C@@H](c3ccc(O)cc3)N2C1=O -0.676, O=C1[C@@H]2[C@@H](CC(COc3ccccc3)=C([C@H](O)CCc3ccccc3)[C@@H]2CO)C(=O)N1Cc1ccccc1 -2.37, C=C(CCCC)/C(=C/C[C@H](OC(=O)c1ccncc1)c1ccccc1OCCO)c1cc(C(=O)OC)ccc1OC -1.36, CC(C)NC(=O)[C@@]1(C)c2ccccc2C(=O)N(Cc2ccccc2)[C@H]1c1ccc(CO)cc1 -1.48, COc1ccc(C#Cc2ccc3c(c2)[C@]2(C(=O)N3)[C@H](C(=O)O)[C@H]3C(=O)O[C@H](c4ccccc4)[C@H](c4ccccc4)N3[C@@H]2c2ccccc2OCCO)cc1 -3.86, CCCCCCc1nc(Cc2cc(OC)c(OC)c(OC)c2)cc2c1[Si](C(C)C)(C(C)C)O[C@H]2c1ccccc1 0.364, O=C1C[C@@](C(=O)NCc2ccccc2)(c2ccc([N+](=O)[O-])cc2)[C@@H](c2ccc(CO)cc2)N1C1CCCCC1 -1.58, O=C(NCc1ccccc1)[C@@H]1c2ccccc2C(=O)N(Cc2cc(C(F)(F)F)cc(C(F)(F)F)c2)[C@H]1c1ccc(CO)cc1 0.819, COc1ccc([Si](C)(C)[C@@H]2[C@@H](CC(=O)N(CCO)Cc3ccccc3)O[C@]3(C(=O)N(Cc4ccc(I)cc4)c4ccccc43)[C@H]2C)cc1 1.07, COCCn1c(C(=O)N(C)C)cc2c1C[C@H]1CN(C(=O)c3ccccc3)[C@@](Cc3ccc(OC)cc3)(C(=O)OC)[C@@H]21 -0.271, O=C1C2C=CC(C(O)c3cccs3)N(Nc3ccc([N+](=O)[O-])cc3)C2C(=O)N1c1ccccc1 (stereo not given) -1.63, O=C1O[C@@H](c2ccccc2)[C@@H](c2ccccc2)N2[C@@H](c3ccc(OCCO)cc3)[C@]3(C(=O)Nc4ccc(C#CC5(O)CCCCCC5)cc43)[C@@H](C(=O)Nc3nc4ccccc4s3)[C@H]12 -0.263, CC(C)[Si](C#CCCc1ccccc1)(O[C@H](c1ccccc1)c1cn(Cc2ccccc2)nn1)C(C)C -0.262, COCCOC(=O)N1C(=O)[C@@]2(c3cc(C#CC4(O)CCCCCC4)ccc31)[C@H](c1ccc(O)cc1)N1[C@H](c3ccccc3)[C@H](c3ccccc3)OC(=O)[C@H]1[C@@H]2C(=O)N1CCCCCCC1 -1.45, CN1C(=O)C2C(C3CC3)C=C3CN(Cc4cccc(Cl)c4)[C@@H]([C@@H](O)Cc4ccccc4)C3C2C1=O (stereo not given in full) -0.0831, C=CCC(OC(C)=O)[C@@H]1[C@@H](N(Cc2ccc(-c3ccccc3)cc2)C(=O)c2cccc3ccccc23)c2cc(OCCCO)ccc2N1C(=O)Cc1ccc(OC)cc1 (stereo not given in full) -0.0892, O=C1NC(=O)C2C1C=CC(C(O)c1ccc([N+](=O)[O-])cc1)N2Nc1ccccn1 (stereo not given) 0.622, CCCCC(O)C1C=CC2C(=O)N(c3ccccc3)C(=O)C2N1Nc1ccccc1 (stereo not given) 0.477, COCCOC(=O)N1C(=O)[C@@]2(c3cc(C#Cc4ccc(OC)cc4)ccc31)[C@H](c1ccc(OCCO)cc1)N1[C@H](c3ccccc3)[C@H](c3ccccc3)OC(=O)[C@H]1[C@@H]2C(=O)NC[C@H](O)c1ccccc1 -1.12, O=C1O[C@H](c2ccccc2)[C@H](c2ccccc2)N2[C@H]1[C@@H](C(=O)N1CCN(c3ncccn3)CC1)[C@]1(C(=O)Nc3ccc(C#CCCO)cc31)[C@H]2c1ccc(O)cc1 0.438, O=C1C[C@@](C(=O)O)(c2ccc([N+](=O)[O-])cc2)[C@@H](c2ccc(CO)cc2)N1C1CCCCC1 -0.0999, CN(C)CCCNC(=O)[C@@]1(C)c2ccccc2C(=O)N(Cc2ccc(OC(F)(F)F)cc2)[C@H]1c1ccc(CO)cc1 -0.397, COCCOC(=O)N1C(=O)[C@@]2(c3cc(C#CCCO)ccc31)[C@H](c1ccc(OCCO)cc1)N1[C@H](c3ccccc3)[C@H](c3ccccc3)OC(=O)[C@H]1[C@@H]2C(=O)N1CCCCCCC1 -0.0613, C#CCN1[C@@H](Cc2ccccc2)C(=O)O[C@H](Cc2ccccc2)[C@@H]1/C=C/C1CC1 0.0255, CC(C)C[C@@H]1NC(=O)[C@@H]2C[C@H](C(=O)NCCCCCCNC(=O)CS)[C@H](c3cccc(OCCO)c3)N2C1=O 0.283, CCCCCC1=C2CNC(CC(C)C)(C(=O)OC)C=C2C(C)C1=O (stereo not given) -1.09
